Results with a measured potency or affinity are listed apart. Results filed as inconclusive are left out. The source made the active and inactive calls. Unless noted, no rule for the calls is given here.
Assays:
[1] = cytotoxicity in PAX8-dependent RMG-1 cells, dose response, cell-based, cherry-pick (AID 687029;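 active = signal drop whose fitted half-maximal concentration is at most twice the top valid dose, in every test run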;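 also: cells exposed to compound for 96 hours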); conditions: RMG-1 viability, CellTiterGlo ATP luminescence, 96 h; series mostly up to 35 µM
[2] = cytotoxicity in IOSE-T80 ovarian epithelial cells, dose response, selectivity assay for PAX8 inhibitor project, cell-based, cherry-pick (AID 687032;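 active = fitted half-maximal concentration for viability loss no higher than twice the top valid dose, in every repeat run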;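 also: cells exposed to compound for 96 h before reading; 0% = neutral control wells and -100% = 2 µM mitoxantrone kill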); conditions: CellTiterGlo ATP luminescence, 96 h; series mostly up to 35 µM
[3] = non-specific cell cytotoxicity, dose response, cytotoxicity control for PAX8 inhibitor project, plate reader, dry powder samples (AID 743021); conditions: cell line, non-specific cytotoxicity counter-screen; series mostly up to 35 µM
[4] = IGROV1 ovarian cancer cell cytotoxicity, dose response, PAX8 inhibitor project, plate reader, dry powder samples (AID 743043); conditions: series mostly up to 35 µM;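 also: more negative means fewer viable cells or more cytotoxicity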
[5] = IOSE-T80 ovarian epithelial cell cytotoxicity, dose response, cytotoxicity control for PAX8 inhibitor project, plate reader, dry powder samples (AID 743045); conditions: IOSE-T80 ovarian epithelial cells; series mostly up to 35 µM;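 also: 0% = neutral control median and -100% = positive control median; more negative values mean more cell killing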
[6] = NIH:OVCAR-3 ovarian cancer cell cytotoxicity, dose response, PAX8 inhibitor project, plate reader, dry powder samples (AID 743044); conditions: NIH:OVCAR-3 ovarian cancer cell viability; max activity: at 35 µM, stronger effect = lower value unless noted; series mostly up to 50 µM
[7] = A2780 ovarian cancer cell cytotoxicity, dose response, cytotoxicity control, plate reader, dry powder samples (AID 743046); conditions: series mostly up to 35 µM;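 also: 0% = neutral control wells and -100% = cytotoxic reference compound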
[8] = cytotoxicity in OVCAR8 ovarian cancer cells, dose response, PAX8 project, cell-based, plate reader, dry powder samples (AID 743197); conditions: series mostly up to 35 µM
[9] = A549 cell cytotoxicity, dose response, cytotoxicity control, plate reader, cherry-pick, antagonist series (AID 743412); conditions: series mostly up to 26 µM;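 also: 0% = neutral control wells and -100% = positive control wells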
[10] = HepG2 cell cytotoxicity, dose response, cytotoxicity control, plate reader, cherry-pick, antagonist series (AID 743416); conditions: series mostly up to 26 µM;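 also: 0% = neutral control wells and -100% = positive control wells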

Measured: max activity

C[C@H]1CCCCO[C@@H](CN(C)Cc2ccc(Cl)c(Cl)c2)[C@@H](C)CN([C@@H](C)CO)C(=O)c2cc(NC(=O)Nc3ccc(C(F)(F)F)cc3)ccc2O1
inactive: [1] | [2] | [3] | [4] | [5]

COc1ccc(S(=O)(=O)Nc2ccc3c(c2)CC(=O)N([C@H](C)CO)C[C@H](C)[C@@H](CN(C)Cc2ccc(C(F)(F)F)cc2)O3)cc1
inactive: [1] | [2] | [3] | [4] | [6] -8.3% [at 8 µM, stronger effect = lower value] | [5] | [7]

COc1ccc(CCN2C(=O)CSC2=S)cc1OC
inactive: [1] | [2] | [3] | [4] | [6] | [7]

N#Cc1ccc(-c2ccc(C3[C@@H]4CN(C(=O)c5ccc6c(c5)OCO6)C[C@H]3N4)cc2)cc1 (stereo partly drawn)
not listed: [6] | [9] | [10]
inactive: all other assays above

CCCN(C)C[C@H]1OCCCC[C@@H](C)Oc2ccc(NC(=O)Nc3ccc(C(F)(F)F)cc3)cc2C(=O)N([C@H](C)CO)C[C@H]1C
inactive: [1] | [2] | [3] | [4] | [6] 9.68% [at 1 µM, stronger effect = lower value] | [5] | [7] | [8]

Cc1ccccc1OCC(=O)Nc1cccc(C(=O)O)c1
not listed: [8]
inactive: all other assays above

O=C(Nc1ccc(C(F)(F)F)cc1)Nc1ccc2c(c1)[C@H]1C[C@@H](CC(=O)N3CCc4ccccc4C3)O[C@H](CO)[C@H]1O2
inactive: [1] | [2] | [3] | [4] | [5] | [7]

C[C@@H]1CCCCO[C@@H](CN(C)C(=O)Nc2ccc(C(F)(F)F)cc2)[C@H](C)CN([C@@H](C)CO)C(=O)c2cc(NC(=O)Nc3ccc(C(F)(F)F)cc3)ccc2O1
inactive: [1] | [2] | [3] | [4] | [6] -30.2% | [5] | [7] | [8]

C[C@@H]1CCCCO[C@H](CN(C)C(=O)Nc2ccc(C(F)(F)F)cc2)[C@@H](C)CN([C@@H](C)CO)C(=O)c2cc(NS(=O)(=O)c3ccc(F)cc3)ccc2O1
inactive: [1] | [2] | [3] | [4] | [6] 19.5% [at 4.2 µM, stronger effect = lower value] | [5] | [7]

C[C@@H]1CCCCO[C@@H](CN(C)Cc2ccc(Cl)c(Cl)c2)[C@H](C)CN([C@@H](C)CO)C(=O)c2cc(NC(=O)Nc3ccc(C(F)(F)F)cc3)ccc2O1
not listed: [6] | [9] | [10]
inactive: all other assays above

O=C(Nc1ccccc1)N1CCCCN2[C@H](C1)[C@@H](c1ccc(C#Cc3ccccc3)cc1)[C@@H]2CO
inactive: [1] | [2] | [3] | [4] | [5] | [7]

C[C@H]1CN([C@@H](C)CO)C(=O)Cc2cc(NC(=O)Nc3ccc4c(c3)OCO4)ccc2O[C@@H]1CN(C)Cc1ccc(-c2ccccc2)cc1
inactive: [1] | [2] | [3] | [4] | [6] -22.8% [at 16 µM, stronger effect = lower value] | [5] | [7] | [8]

C[C@@H]1CN([C@@H](C)CO)C(=O)Cc2cc(NC(=O)NC3CCCCC3)ccc2O[C@H]1CN(C)Cc1ccc(-c2ccccc2)cc1
inactive: [1] | [2] | [3] | [4] | [5]

COc1ccc(NC(=O)N(C)C[C@H]2OCCCC[C@@H](C)Oc3ccc(NC(=O)Nc4ccc(C(F)(F)F)cc4)cc3C(=O)N([C@@H](C)CO)C[C@@H]2C)cc1
inactive: [1] | [2] | [3] | [4] | [5] | [7]

C[C@@H]1CCCCO[C@@H](CN(C)C(=O)Nc2ccc(F)cc2)[C@H](C)CN([C@@H](C)CO)C(=O)c2cc(NC(=O)Nc3ccc(C(F)(F)F)cc3)ccc2O1
inactive: [1] | [2] | [3] | [4] | [6] -4.11% | [5] | [7] | [8]

C[C@H]1CN([C@@H](C)CO)S(=O)(=O)c2ccc(C#CC3CCCC3)cc2O[C@@H]1CN(C)Cc1cccnc1
inactive: [1] | [2] | [3] | [4] | [5] | [7]

Cc1noc(C)c1S(=O)(=O)Nc1ccc2c(c1)C(=O)N([C@@H](C)CO)C[C@H](C)[C@@H](CN(C)C(=O)Nc1ccc(C(F)(F)F)cc1)OCCCC[C@H](C)O2
inactive: [1] | [2] | [3] | [4] | [5] | [7]

C[C@@H]1CCCCO[C@H](CN(C)CC2CCCCC2)[C@H](C)CN([C@@H](C)CO)C(=O)c2cc(NS(=O)(=O)c3ccc(Cl)cc3)ccc2O1
inactive: [1] | [2] | [3] | [4] | [6] 13.1% [at 0.5 µM, stronger effect = lower value] | [5] | [7] | [8]

COc1ccc(S(=O)(=O)Nc2ccc3c(c2)C(=O)N([C@H](C)CO)C[C@@H](C)[C@@H](CN(C)Cc2ccc(C(F)(F)F)cc2)OCCCC[C@H](C)O3)cc1
not listed: [6] | [9] | [10]
inactive: all other assays above

C[C@@H]1CN([C@H](C)CO)C(=O)c2cc(NC(=O)Nc3ccc(C(F)(F)F)cc3)ccc2O[C@@H](C)CCCCO[C@H]1CN(C)S(=O)(=O)c1ccc(F)cc1
inactive: [1] | [2] | [3] | [4] | [6] -20.5% [at 8 µM, stronger effect = lower value] | [5] | [7] | [8]

C[C@@H]1CCCCO[C@H](CN(C)C(=O)Nc2ccc(F)cc2)[C@@H](C)CN([C@@H](C)CO)C(=O)c2cc(NS(=O)(=O)c3ccc(Cl)cc3)ccc2O1
inactive: [1] | [2] | [3] | [4] | [5] | [7]

C[C@@H]1CCCCO[C@H](CN(C)S(=O)(=O)c2ccc(Cl)cc2)[C@H](C)CN([C@@H](C)CO)C(=O)c2cc(N(C)C)ccc2O1
inactive: [1] | [2] | [3] | [4] | [6] 36.7% [at 16 µM, stronger effect = lower value] | [5] | [7] | [8]

C[C@H]1CN([C@@H](C)CO)C(=O)c2c(c3ccccc3n2C)-c2ccccc2CO[C@@H]1CN(C)S(=O)(=O)c1cccc(F)c1
inactive: [1] | [2] | [3] | [4] | [6] -21.9% | [5] | [7]

O=C1/C(=C/c2cccc(Br)c2)SC(=S)N1CCC(=O)N(CCO)c1ccccc1
not listed: [8] | [9] | [10]
inactive: all other assays above

C[C@@H]1CCCCO[C@H](CN(C)C(=O)Nc2ccc(C(F)(F)F)cc2)[C@@H](C)CN([C@@H](C)CO)C(=O)c2cc(NS(=O)(=O)c3ccccc3)ccc2O1
inactive: [1] | [2] | [3] | [4] | [6] 27.6% [at 0.26 µM, stronger effect = lower value] | [5] | [7] | [8]

C[C@H]1CCCCO[C@@H](CN(C)Cc2ccc(C(F)(F)F)cc2)[C@@H](C)CN([C@@H](C)CO)C(=O)c2cc(NC(=O)Nc3ccc(F)cc3)ccc2O1
inactive: [1] | [2] | [3] | [4] | [5] | [7]

O=C(C[C@H]1C[C@@H]2c3cc(NS(=O)(=O)c4ccc(F)cc4)ccc3O[C@@H]2[C@@H](CO)O1)NCc1ccc(Oc2ccccc2)cc1
inactive: [1] | [2] | [3] | [4] | [6] 26.4% | [5] | [7] | [8]

C[C@@H]1CCCCO[C@H](CN(C)Cc2ccc(Cl)c(Cl)c2)[C@H](C)CN([C@@H](C)CO)C(=O)c2cc(NC(=O)Nc3ccc(C(F)(F)F)cc3)ccc2O1
inactive: [1] | [2] | [3] | [4] | [5] | [7]

CC1(C)CC(=O)c2sc(NC(=O)CCS(=O)(=O)c3ccccc3)nc2C1
inactive: [1] | [2] | [3] | [4] | [6] | [7]

C[C@@H]1CN([C@@H](C)CO)S(=O)(=O)c2ccc(C#Cc3ccccc3F)cc2O[C@H]1CN(C)C(=O)c1ccc2c(c1)OCO2
inactive: [1] | [2] | [3] | [5]

C[C@H](CO)N1C[C@H](C)[C@@H](CN(C)Cc2ccc(C(F)(F)F)cc2)OCCCC[C@H](C)Oc2ccc(NS(=O)(=O)c3ccc(Cl)cc3)cc2C1=O
inactive: [1] | [2] | [3] | [5]

CC(C)CC#Cc1ccc2c(c1)O[C@@H](CN(C)Cc1ccncc1)[C@H](C)CN([C@H](C)CO)S2(=O)=O
inactive: [1] | [2] | [3] | [4] | [7]

C[C@@H]1CN([C@H](C)CO)C(=O)c2cc(NS(=O)(=O)c3ccc(Cl)cc3)ccc2O[C@@H](C)CCCCO[C@@H]1CN(C)CC1CCCCC1
inactive: [1] | [2] | [3] | [5] | [7]

Reference: PubChem BioAssay
